Compounds with a hit are over-represented: about 6.2% of the library has one in this group of screens.
LASV entry inh = inhibitors of Lassa virus binding or cell entry. hit rate 1.2% among 300,000. AID 540256. Lassa virus pseudotype entry inhibition, cell reporter. Potency, µM (doses to about 37.9 µM), hits mostly inhibitors; calls by dose curve; tested in HEK293 cells; further: nearly all actives have a fitted effect of over 50% in size
FMDV inh = antivirals against foot and mouth disease virus. FMDV antiviral cell-based qHTS. Potency, µM (highest dose often 57.9 µM), most hits filed as inhibitors. hit rate 1.2% among 410,000; calls by dose curve; tested in HEK293T cells; further: read-out not given here; nearly all actives have a fitted effect of over 45% in size
Marburg entry inh = inhibitors of Marburg virus binding or cell entry; Marburg virus pseudotyped entry inhibition, cell reporter; Potency, µM (series often up to 37.8 µM), actives largely listed as inhibitors; hit rate 1.8% among 300,000; calls by dose curve; tested in HEK293 cells
HCMV inh = blocks human cytomegalovirus replication; HFF cells, HCMV-luciferase reporter, 72 h; hits give low values; activity change, negative = inhibition, % at 57.5 µM; hit rate 4.5% among 410,000; AID 1259415; in the data active means activity change below about -60%; inconclusive means no clear call, values can overlap the other calls; inactive means above about -39%
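Luciferase read-out from HCMV-luciferase-infected HFFs (MOI 1 PFU/cell) 72 h post infection at 37C; compounds added after 16 h cell attachment; activity normalized between buffer-only basal and Salinomycin (10uM) inhibitor controls.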
A number is an active result; – = inactive; ? = inconclusive; · = not tested or not shown; + = active, no number; ! = not active in a repeat.

SMILES	LASV entry inh	FMDV inh	Marburg entry inh	HCMV inh
CCOC(=O)c1c(-c2ccccc2)oc2ccc(O)cc12	·	–	·	–
COc1ccc(-n2c(C)c([N+](=O)[O-])c3ccc(O)c(CN(C)C)c32)cc1	–	–	?	-92
COC(=O)N1C(=O)[C@](c2ccccc2)(C2CCCCC2)N1C(=O)OC	·	–	·	–
O=C(CCCSc1nc2ccccc2[nH]1)N1CCN(c2ccccc2)CC1	–	?	?	–
COc1ccc(-c2csc3nc(-c4ccccc4OC)oc(=O)c23)cc1	–	?	?	-69
CC(C)(CO)CN1CCC(n2nccc2NC(=O)C2CCOC2)CC1 (stereo not drawn)	·	–	·	–
CC(=O)OCC12CC(OC(=O)CC(C)C)C(C)=CC1OC1C(O)C(OC(C)=O)C2(C)C12CO2 (stereo not drawn)	?	·	?	-97
CCOc1ccc2[nH]c3c(NCCCOC)ncnc3c2c1	·	–	·	–
CCCCCn1c(CN2CCCCC2CC)nc2c1c(=O)n(C)c(=O)n2C (stereo not drawn)	·	–	·	–
O=C(NC(C(=O)c1ccccc1)n1ccc(=O)[nH]c1=O)c1ccccc1 (stereo not drawn)	–	–	–	–
CC(/C=N/n1c(-c2ccc(Cl)cc2)n[nH]c1=S)=C\c1ccco1	–	–	–	–
Fc1ccccc1-c1csc(=Nc2cccnc2)n1CCCn1ccnc1	–	?	?	-90
Cc1cccc2c1N(Cc1ccccc1OCCC(C)C)C(=O)C2=O	?	–	?	-93
COc1ccc2c(CCNC(=O)CN3C(=O)c4ccccc4C3=O)c[nH]c2c1	–	–	?	–
CC1=CC(C)(C)N(C(=O)CSc2nnc(C)s2)c2ccc(C)cc21	–	·	–	–
CCN(CC)c1ccc(/C=C2/C(=O)ON=C2C)cc1	–	–	–	-64.7
CCOc1ccc(N2CC(O)(c3cccs3)[N+]3=C2CCCC3)cc1 (stereo not drawn)	–	–	5.62µM	–
CNC(=O)COC(=O)/C=C/c1cccs1	–	–	?	–
CC(C)(C)OC(=O)N/N=C/c1ccc(N2CCOCC2)s1	1.8µM	–	–	–
CCOc1ccc(CN(C)C(C)C(=O)NCc2ccccc2)cc1 (stereo not drawn)	·	–	·	–
Clc1ccc2c(NCCNC3CCCCC3)ccnc2c1	?	–	1.58µM	-83.6
COc1ccc(-n2c(C(C)n3nc(C)c([N+](=O)[O-])c3C)n[nH]c2=S)cc1 (stereo not drawn)	–	–	–	–
CC(C)c1ccc(NC(=O)c2ccc3c(c2)CCCN3S(C)(=O)=O)cc1	–	10µM	?	-74.5
Cc1ccc2c(c1)nnn2C1CCN(S(C)(=O)=O)CC1	–	–	–	–
Cc1cc(C)nc(NCCCc2ccccc2)n1	–	·	–	–
SMILES	LASV entry inh	FMDV inh	Marburg entry inh	HCMV inh
COc1ccc(/C(C)=N/NC(=O)c2nnn(-c3nonc3N)c2-c2cccs2)cc1	–	?	–	–
Cc1cnc(NC(=O)CSc2nnc3ncccn23)s1	·	–	–	?
O=C(/C(=C/c1ccncc1)n1ccnc1)c1ccc(Cl)cc1Cl	·	22.4µM	·	?
CC(C)Cc1nc(SCC(=O)NCC2CCCO2)c2c(=O)n(C)c(=O)n(C)c2n1 (stereo not drawn)	·	–	·	-78
COc1ccc(/C=C(/C#N)C(=O)Nc2cccc([N+](=O)[O-])c2)cc1C(=O)O	–	–	–	-102
O=C1C(=O)N(CNc2ccccn2)c2ccccc21	?	–	?	-68
O=C(Cn1nnc(-c2ccccc2)n1)N/N=C/c1cc([N+](=O)[O-])ccc1O	–	–	–	-73
CCOC(=O)c1[nH]c2ccc(OC)cc2c1NC(=S)N1CCN(c2ccc(F)cc2)CC1	–	–	?	–
Cn1c(CCNC(=O)C2CC23CCN(C(=O)C2=CCCC2)CC3)nc2ccccc21 (stereo not drawn)	·	–	·	·
CC(=O)c1ccc(OCC(O)CN2CCN(CCN3C(=O)c4cccc5cccc(c45)C3=O)CC2)cc1 (stereo not drawn)	?	?	?	-84
Cc1cccc(N2CCN(c3c4c(nc5nncn35)CCC4)CC2)c1C	–	–	–	?
Cc1ccc(C)c(Nc2nnc(-c3ccc(C)c(S(=O)(=O)NCC4CCCO4)c3)c3ccccc23)c1 (stereo not drawn)	–	–	?	-104
CCOP(=O)(c1ccccc1)c1nc(-c2ccccc2Cl)oc1N1CCCCC1 (stereo not drawn)	?	–	?	–
Cn1cnc([N+](=O)[O-])c1S(=O)(=O)Oc1cccc2ccccc12	?	22µM	?	–
Cc1ccc(NC(=O)c2ccc3c(c2)CCN3S(C)(=O)=O)cc1	·	–	·	–
CCOC(=O)c1c(C)oc2ccc(O)c(CN(C)C)c12	–	–	–	–
CCOC(=O)c1ccc(N2C(=O)c3n[nH]c(C)c3C2c2ccccn2)cc1 (stereo not drawn)	·	–	·	–
Cc1ccc(-c2[nH]c3ccccc3c2SCCNC(=O)c2ccc(S(=O)(=O)N(C)C)cc2)cc1	?	–	?	–
COc1ccccc1N=C(C)C1=C(O)CC(c2ccccc2)CC1=O (stereo not drawn)	?	–	?	-83.5
O=C(NCc1ccccc1Cl)c1ccc(NC(=O)N2CCSc3ncccc32)cc1	–	–	·	+
Cc1cc2ncn(/N=C/c3ccc([N+](=O)[O-])s3)c2cc1C	–	–	?	–
COc1ccc(/C=N/NC(=O)c2sccc2C)c2ccccc12	·	–	·	-62
CSc1nsc(SC)c1C(=O)Nc1ccc(Cl)cc1	·	–	·	–
C=C1CCC[C@]2(C)C[C@H]3OC(=O)C(CNC(C)(CO)CO)[C@H]3CC12 (stereo partly drawn)	–	–	?	-85.6
COC(=O)/C=C1/S/C(=N/NC(=O)c2ccccc2C)NC1=O	–	–	–	-104.8
SMILES	LASV entry inh	FMDV inh	Marburg entry inh	HCMV inh
CCc1ccc(-c2nc(CN3CCC(C(=O)NCc4ccc(F)cc4)CC3)c(C)o2)cc1	?	–	21µM	–
CN(c1ccccc1)S(=O)(=O)c1cccc(C(=O)Nc2ccc(N3CCOCC3)cc2)c1	–	?	?	–
Cc1c(Cl)cccc1NC(=S)N1CCCN(Cc2ccccc2F)C1	?	–	10µM	–
CCCC1(CC)C(=O)NC(=O)N=C1N (stereo not drawn)	–	–	–	–
Cc1ccc(NC(=S)N2CCN(S(=O)(=O)c3ccccc3)CC2)cc1C	?	–	–	–
O=S(=O)(c1ccc(Br)cc1)N1CCCN(Cc2cccc(F)c2)CC1	–	–	?	–
CCOc1ccccc1OCC(=O)OCC(=O)Nc1ncc(Cl)cc1Cl	–	–	–	-71.6
C[C@]12CC[C@@H]3c4ccc(O)cc4C[C@@H](CCCCCCCCCS(=O)CCCC(F)(F)C(F)(F)F)[C@H]3[C@@H]1CC[C@@H]2O (stereo partly drawn)	3.3µM	·	?	·
O=C1/C(=C/c2cccnc2)SC(=S)N1CCc1ccccc1	·	–	·	-71.2
CCc1nc(Nc2ccc3c(c2)OCO3)c2oc3ccccc3c2n1	–	?	?	–
Cc1cc(=O)oc2cc(OCC(=O)NCc3ccco3)ccc12	–	–	–	–
COc1cccc(NC(=O)CN(C)C(=O)CNC(=O)c2ccc(Oc3ccccc3)cc2)c1	–	–	–	–
CC(C)(C)n1nnnc1C(c1cccnc1)N(Cc1ccccc1)Cc1cccs1 (stereo not drawn)	?	–	?	-85
O=C(c1ccccc1)C1N=NCC1c1ccc(Cl)cc1 (stereo not drawn)	–	–	–	?

From PubChem BioAssay
